From PubChem BioAssay (NCATS)
A number with no mark means an inactive call. Results filed as inconclusive are left out. Active and inactive are the calls of the source. Unless noted, calls follow the shape of the dose curve; as a rule, active = well fitted curve in the direction sought with a large enough effect; inconclusive = small, poorly fitted or top-dose-only effect, or another doubt; inactive = no such curve, though single readings can be large; an effect the other way counts as inactive or inconclusive.

Tests used:
[1] = qHTS Assay for Identification of Small Molecule Inducers of Hypoxia Response (AID 2120; active = well fitted curve in the direction sought with a large enough effect in the signal ratio, with a control signal flat, not every such curve was filed as active; the % refers to the signal ratio; also: potency is read from the fitted curve at half-maximal effect)
Summary of the method: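 HRE-bla ME-180, 2500 cells/well, 0.5% dialyzed FBS medium; cpd titration, 17 h 37 degrees C; CCF4 2.5 h RT; Ex 405, Em 460/530 ratio -> %Activity, AC50.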

[2] = target: Thyroid hormone receptor beta (Homo sapiens) (UniProt P10828); assay: qHTS assay for small molecule agonists of thyroid hormone receptor beta signaling (AID 588545; calls by dose curve; also: potency is read from the fitted curve at half-maximal effect)
Summary of the method: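 Stimulation of a TR-driven beta-lactamase reporter was quantified in GripTite HEK 293 cells. Compound series ran for 18 hrs; curves were normalized to T3 and DMSO controls and fitted to yield EC50.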

[3] = qHTS assay for small molecule agonists of the antioxidant response element (ARE) signaling pathway (AID 651741; active = well fitted activation curve with a large enough effect in the signal ratio; the % refers to the signal ratio; also: potency is read from the fitted curve at half-maximal effect)
Summary of the method: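 HepG2 ARE-bla reporter cells, 2,000/well; 5 h settle at 37 C/5% CO2; compound pin transfer (23 nL, DMSO); 16 h at 37 C; LiveBLAzer B/G FRET substrate, 2 h RT; fluorescence intensity read.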

[4] = qHTS assay for small molecule activators of the p53 signaling pathway (AID 651743; active = well fitted activation curve with a large enough effect in the signal ratio, not every such curve was filed as active; the % refers to the signal ratio; also: potency is read from the fitted curve at half-maximal effect); settings: HCT-116 p53RE-bla, beta-lactamase FRET ratio, 16 h; activation: hits give high values
Summary of the method: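 Reporter: beta-lactamase driven by p53 response elements, stably integrated in HCT-116 cells. Cells seeded at 4,000/well, 5 h preincubation, compound (DMSO) 16 h at 37 C; B/G FRET substrate 2 h RT; fluorescence intensity read.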

[5] = qHTS assay for environmental chemicals that activate the Aryl hydrocarbon Receptor (AhR) signaling pathway (AID 651777); settings: 1A2-DRE human hepatoma cells, luciferase, 24 h; activation: hits give high values; also: potency is read from the fitted curve at half-maximal effect; nearly all actives have a fitted effect of over 15% in size
Summary of the method: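 Human hepatoma 1A2-DRE cells stably carrying a DRE/CYP1A2 promoter–luciferase reporter, 1,200 cells/well, exposed to compound 24 hr at 37 C. Luciferase read by One-Glo luminescence after 30 min at room temperature; increased signal marks AhR activation.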

[6] = target: Nuclear receptor ROR-gamma (Homo sapiens) (UniProt P51449); assay: qHTS assay for small molecule antagonists of the retinoid-related orphan receptor gamma (ROR-gamma) signaling pathway (AID 651802);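 also: CHO cells with doxycycline-induced ROR-gamma expression; luciferase reporter luminescence driven by ROR response element; series mostly up to about 92 µM; % is scaled to controls: 0 for no effect and ±100 for the full control effect; nearly all actives have a fitted effect of over 60% in size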
Summary of the method: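 Doxycycline-induced reporter activity in engineered CHO cells (TET-inducible ROR, RORE-LUC) was measured by luminescence after 16hr compound exposure at 37C.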

[7] = system: HIV-1 nucleocapsid protein NCp7 (binding to TG oligonucleotide); assay: HIV Nucleocapsid (AID 346; call rule not given here;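 also: potency is read from the fitted curve at half-maximal effect; potency is for inhibitors that block NC binding and lower polarization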); settings: HIV-1 NC / fluorescein-TGTGTGTG probe, fluorescence polarization
Summary of the method: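 NCp7 100 nM + fluorescein TG4xF 10 nM; Hepes pH 7.5/250mM NaCl/1uM ZnCl2/0.004% PEG 20000; 1 hr RT; FP, 45 s exposure; oligo-only wells as negative control.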

Sequence of Nuclear receptor ROR-gamma (Homo sapiens) (P51449 whole entry, looked up): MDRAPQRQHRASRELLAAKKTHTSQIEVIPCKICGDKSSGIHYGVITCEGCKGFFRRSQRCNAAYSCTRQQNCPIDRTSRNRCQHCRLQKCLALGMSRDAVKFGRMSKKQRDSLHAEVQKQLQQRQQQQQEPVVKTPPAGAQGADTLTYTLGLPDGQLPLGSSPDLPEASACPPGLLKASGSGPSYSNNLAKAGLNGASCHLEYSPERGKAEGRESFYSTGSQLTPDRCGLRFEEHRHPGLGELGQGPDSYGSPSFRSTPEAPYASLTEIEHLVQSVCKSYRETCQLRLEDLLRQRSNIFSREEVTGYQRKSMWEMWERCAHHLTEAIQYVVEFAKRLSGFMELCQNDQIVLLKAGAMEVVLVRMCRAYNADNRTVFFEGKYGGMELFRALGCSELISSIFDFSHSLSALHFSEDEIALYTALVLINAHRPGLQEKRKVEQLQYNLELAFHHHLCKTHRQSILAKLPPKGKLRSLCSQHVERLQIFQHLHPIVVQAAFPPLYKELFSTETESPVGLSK
Sequence of Thyroid hormone receptor beta (Homo sapiens) (P10828 whole entry, looked up): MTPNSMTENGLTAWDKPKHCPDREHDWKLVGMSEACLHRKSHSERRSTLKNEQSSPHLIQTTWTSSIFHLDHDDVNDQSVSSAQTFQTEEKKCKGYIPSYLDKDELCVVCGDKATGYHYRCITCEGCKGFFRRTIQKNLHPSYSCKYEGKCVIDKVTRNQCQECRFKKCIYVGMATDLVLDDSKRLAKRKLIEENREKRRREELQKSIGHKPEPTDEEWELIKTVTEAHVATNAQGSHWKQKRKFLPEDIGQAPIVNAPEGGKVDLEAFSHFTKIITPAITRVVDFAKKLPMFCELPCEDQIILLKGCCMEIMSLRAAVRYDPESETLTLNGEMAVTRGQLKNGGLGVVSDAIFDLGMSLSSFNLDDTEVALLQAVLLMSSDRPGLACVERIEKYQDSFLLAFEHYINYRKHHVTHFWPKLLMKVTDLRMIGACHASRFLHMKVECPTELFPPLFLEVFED

| Compound | Potency [1] | Potency [2] | Potency [3] | Potency [4] | Potency [5] | Potency [6] | Potency [7] [µM] |
| --- | --- | --- | --- | --- | --- | --- | --- |
| c1ccc2c(c1)ccc1cc3c(ccc4ccccc43)cc12 | 44.7 µM (active) | 39.8 µM (active) | 2.37 µM (active) | 39.8 µM (active) | 2.82 µM (active) | inactive |  |
| CCNc1ncc2ncc(=O)n(Cc3cccc(OC)c3)c2n1 |  |  |  |  |  |  | > 20 |
